Test systems include HCT-15 colon; HT29 colon; SNB-75 CNS; SNB-19 CNS; U251 CNS; PC-3 prostate; SK-MEL-5 melanoma; UACC-62 melanoma; LOX IMVI melanoma; SK-MEL-28 melanoma; SK-MEL-2 melanoma; EKVX NSCLC; SN12C renal; UO-31 renal; TK-10 renal; ACHN renal; CAKI-1 renal; A498 renal; CCRF-CEM leukemia; MOLT-4 leukemia.
Holding throughout (assay): NCI-60 one-dose screen, 48 h (100 = growth as untreated, 0 = no growth, -100 = all killed)
Holding throughout (settings): 10 µM unless noted

The panel holds about 83,000 compounds, 20% with a hit somewhere; the sample as a whole holds those more often.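 Plates (96-well) were seeded with cells, treated with compound at one concentration, and incubated for 48 hours before percent growth was determined.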 Values without a mark were called inactive. Active and inactive are the calls of the source. Rule for the calls: active = growth percent below 10; inactive = the rest.

`c1ccc(-c2oc(-c3ccccc3)c(CN3CCCCC3)c2CN2CCCCC2)cc1`: the growth in the assay with HCT-15 colon was 19.4%; with HT29 colon it was 10.9%; in the assay on SNB-75 CNS, 55.6%; in the assay with SNB-19 CNS it was 44.5%; in the assay on U251 CNS, 25.2%; in the assay on PC-3 prostate, 19.6%. Further, the growth in the assay with SK-MEL-5 melanoma is -87% (active); in the assay with UACC-62 melanoma it was 37.6%; in the assay with LOX IMVI melanoma, 22.3%; in the assay with SK-MEL-28 melanoma it was 10.1%; in the assay with SK-MEL-2 melanoma, 48.4%; in the assay with EKVX NSCLC, 41%. The growth is 31.2% in the assay with SN12C renal; 18.5% in the assay on UO-31 renal; 42.2% in the assay on TK-10 renal; 44.9% in the assay with ACHN renal; 38.1% with CAKI-1 renal; 17.5% in the assay with A498 renal. In addition, the growth was 24.1% in the assay on CCRF-CEM leukemia and 15.2% in the assay with MOLT-4 leukemia.
For the molecule `CCCc1c(OC(=O)c2ccccc2)nc2[nH]c(=O)sc2c1C`, the growth is 98.3% with HCT-15 colon; 104% in the assay on HT29 colon; 88.9% with SNB-75 CNS; 96% in the assay with SNB-19 CNS; 97.7% in the assay with U251 CNS; 97.2% with PC-3 prostate. Moreover, the growth with SK-MEL-5 melanoma was 98%; in the assay with UACC-62 melanoma, 88.8%; with LOX IMVI melanoma it was 98.3%; in the assay with SK-MEL-28 melanoma, 104%; in the assay on SK-MEL-2 melanoma it was 107%; in the assay on EKVX NSCLC, 97.9%. Besides, the growth with SN12C renal is 92%; with UO-31 renal, 82.3%; in the assay with TK-10 renal it was 96.1%; in the assay with ACHN renal it was 107%; in the assay on CAKI-1 renal it was 95.6%; with A498 renal, 108%. The growth was 103% in the assay with CCRF-CEM leukemia and 104% in the assay on MOLT-4 leukemia.
Consider `COc1ccc(C(=O)/C=C/c2c(C(F)(F)F)nc3ccccn23)cc1OC`, for which the growth in the assay with HCT-15 colon was -13.6% (active); with HT29 colon, 6.89% (active); with SNB-75 CNS, -19.9% (active); with SNB-19 CNS, 16.5%; with U251 CNS, 7.17% (active); in the assay on PC-3 prostate it was 30.6%. Further, the growth was 4.43% (active) in the assay on SK-MEL-5 melanoma; 5.04% (active) in the assay with UACC-62 melanoma; -53.1% (active) in the assay on LOX IMVI melanoma; 28.2% in the assay on SK-MEL-28 melanoma; 31.3% with SK-MEL-2 melanoma; 8.13% (active) with EKVX NSCLC. For the same molecule, the growth with SN12C renal was 16.1%; with UO-31 renal, 25.9%; in the assay with TK-10 renal, 29.9%; in the assay on ACHN renal, -41.1% (active); with CAKI-1 renal, -5.18% (active); in the assay with A498 renal, 65.8%. Moreover, the growth is 14.9% with CCRF-CEM leukemia and 7.14% (active) in the assay on MOLT-4 leukemia.
Take `O=C(Nc1cccc2ccccc12)NC1CC1`: the growth with HCT-15 colon is 112%; in the assay on HT29 colon it was 114%; with SNB-75 CNS it was 83.6%; in the assay on SNB-19 CNS, 107%; in the assay on U251 CNS, 101%; in the assay with PC-3 prostate, 97.4%. Moreover, the growth in the assay with SK-MEL-5 melanoma is 103%; in the assay on UACC-62 melanoma it was 99.8%; with LOX IMVI melanoma, 101%; in the assay on SK-MEL-28 melanoma it was 105%; in the assay with SK-MEL-2 melanoma, 121%; with EKVX NSCLC it was 109%. In addition, the growth is 106% in the assay with SN12C renal; 88% with UO-31 renal; 117% in the assay on TK-10 renal; 101% with ACHN renal; 96.5% in the assay on CAKI-1 renal; 112% with A498 renal. Further, the growth is 97.5% with CCRF-CEM leukemia and 92.6% with MOLT-4 leukemia.
`CCn1cc(C(=O)O)c(=O)c2cc(F)c(N3CCN(CC(=O)Nc4ccc(S(=O)(=O)Nc5nccc(C)n5)cc4)C(C)C3)c(F)c21` (stereo not given): the growth in the assay on HCT-15 colon is 100%; with HT29 colon, 117%; in the assay on SNB-75 CNS, 95.7%; with SNB-19 CNS, 98.7%; with U251 CNS, 110%; with PC-3 prostate, 98%. In addition, the growth was -93.3% (active) in the assay with SK-MEL-5 melanoma; 94.2% in the assay on UACC-62 melanoma; 95.6% in the assay on LOX IMVI melanoma; 107% in the assay with SK-MEL-28 melanoma; 119% in the assay with SK-MEL-2 melanoma; 111% with EKVX NSCLC. Also, the growth in the assay on SN12C renal is 98%; in the assay with UO-31 renal it was 83.3%; in the assay with TK-10 renal, 129%; in the assay with ACHN renal, 102%; in the assay on CAKI-1 renal it was 88.6%; in the assay on A498 renal, 111%. Moreover, the growth was 102% in the assay on CCRF-CEM leukemia and 123% in the assay with MOLT-4 leukemia.
On to `Cc1ccc(/C=C2\COc3ccc(O)cc3C2=O)cc1`, for which the growth is 70.8% in the assay with HCT-15 colon; 57.7% with HT29 colon; 84.6% with SNB-75 CNS; 87.5% in the assay with SNB-19 CNS; 69.9% in the assay on U251 CNS; 86% in the assay on PC-3 prostate. The growth in the assay on SK-MEL-5 melanoma is 97.7%; in the assay with UACC-62 melanoma, 86.1%; with LOX IMVI melanoma, 57%; with SK-MEL-28 melanoma it was 103%; in the assay with SK-MEL-2 melanoma it was 117%; with EKVX NSCLC, 97.8%. In addition, the growth in the assay on SN12C renal is 79.9%; in the assay on UO-31 renal, 58.9%; with TK-10 renal it was 102%; in the assay with ACHN renal, 94%; with CAKI-1 renal it was 80.8%; in the assay with A498 renal, 109%. In addition, the growth in the assay with CCRF-CEM leukemia is 2.21% (active); in the assay on MOLT-4 leukemia it was 40.6%.
As to `O=C(N/N=C/c1c(Cl)cccc1Cl)c1cccnc1Nc1cccc(C(F)(F)F)c1`, the growth in the assay on HCT-15 colon was 26%; in the assay on HT29 colon, 40.4%; in the assay on SNB-75 CNS, 63.1%; with SNB-19 CNS, 27.7%; in the assay with U251 CNS, 16.4%; in the assay with PC-3 prostate it was 24.3%. The growth in the assay with SK-MEL-5 melanoma was 20.5%; in the assay with UACC-62 melanoma, 17.2%; in the assay with LOX IMVI melanoma it was 25.8%; in the assay on SK-MEL-28 melanoma it was 107%; in the assay on SK-MEL-2 melanoma, -6.91% (active); in the assay on EKVX NSCLC, 17.6%. Moreover, the growth in the assay with SN12C renal was 42.6%; with UO-31 renal it was 29.8%; in the assay on TK-10 renal it was 35.6%; with ACHN renal, 29.6%; with CAKI-1 renal, 60.1%; in the assay on A498 renal, 65.6%. The growth with CCRF-CEM leukemia is 18.9%; with MOLT-4 leukemia, 31.7%.

The values above are taken from PubChem BioAssay (NCI).
